These results are taken from PubChem BioAssay (NCATS).

Test [1] is described as follows: qHTS of pediatric cancer cell lines to identify multiple opportunities for drug repurposing: Primary screen for SJ-GBM2 cells (AID 1347091). Also: potency is read from the fitted curve at half-maximal effect. The method, boiled down: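 Viability measured as metabolically active cells via CellTiter-Glo luminescence following 48 hours of compound exposure, 11-point dilutions in confirmatory testing. 500-1,000 cells/well plated 5 hours before dosing; controls were DMSO and 2.3 µM bortezomib.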
(In general: qHTS replaces the single test concentration by a dilution series.)

Test [2] can be described thus: qHTS of pediatric cancer cell lines to identify multiple opportunities for drug repurposing: Primary screen for SK-N-MC cells (AID 1347093). Also: potency is read from the fitted curve at half-maximal effect. A digest of the protocol:
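Metabolically active cells were quantified by ATP-dependent luminescence (CellTiter-Glo, 15 min at room temperature) following 48 h treatment. Cells had been plated at 500-1,000 per well and settled for 5 h beforehand.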

The nature of test [3]: qHTS of pediatric cancer cell lines to identify multiple opportunities for drug repurposing: Primary screen for BT-37 cells (AID 1347094). Also: potency is read from the fitted curve at half-maximal effect. The method, boiled down: (§1)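 Quantitative HTS format: each compound titrated (MIPE 11 points from 0.78 nM, NPC 8 points from 0.59 nM) onto cells plated 5 hours earlier. After 48 h at 37 degrees C, CellTiter-Glo luminescence was recorded.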

A short description of test [4]: qHTS of pediatric cancer cell lines to identify multiple opportunities for drug repurposing: Primary screen for U-2 OS cells (AID 1347096). Also: nearly all actives have a fitted effect of over 50% in size. The method, boiled down:
(§2)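 Viability after 48 h compound treatment at 37C, 500-1,000 cells/well, read as ATP luminescence with CellTiter-Glo. Primary screens used 11-point (MIPE, 0.78 nM-46 µM) or 8-point (NPC, 0.59 nM-46 µM) final concentrations; follow-up screens used 11-point dilutions.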

A short description of test [5]: qHTS of pediatric cancer cell lines to identify multiple opportunities for drug repurposing: Primary screen for Saos-2 cells (AID 1347097). Also: nearly all actives have a fitted effect of over 40% in size. Also: potency is read from the fitted curve at half-maximal effect. The method, boiled down:
as §1

Test [6] is described as follows: qHTS of pediatric cancer cell lines to identify multiple opportunities for drug repurposing: Primary screen for SK-N-SH cells (AID 1347098). Also: nearly all actives have a fitted effect of over 65% in size. Also: potency is read from the fitted curve at half-maximal effect. A digest of the protocol:
(§3)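 Cells (500-1,000/well) rested 5 h, then received compounds for 48 h; metabolically active cells were measured by CellTiter-Glo luminescence. Final concentrations spanned up to 46 µM (MIPE, 11-point) or 0.59 nM-46 µM (NPC, 8-point) in primary screens, 11-point in follow-ups.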

Test [7] is described as follows: qHTS of pediatric cancer cell lines to identify multiple opportunities for drug repurposing: Primary screen for LAN-5 cells (AID 1347100). Also: potency is read from the fitted curve at half-maximal effect. The method, boiled down: as §2
Test [8] in a line: qHTS of pediatric cancer cell lines to identify multiple opportunities for drug repurposing: Primary screen for BT-12 cells (AID 1347101). Also: nearly all actives have a fitted effect of over 25% in size. Also: potency is read from the fitted curve at half-maximal effect. A digest of the protocol:
as §3

Test [9] is described as follows: qHTS of pediatric cancer cell lines to identify multiple opportunities for drug repurposing: Primary screen for Rh18 cells (AID 1347102). Also: nearly all actives have a fitted effect of over 65% in size. Also: potency is read from the fitted curve at half-maximal effect. A digest of the protocol:
as §2

Test [10] can be described thus: qHTS of pediatric cancer cell lines to identify multiple opportunities for drug repurposing: Primary screen for OHS-50 cells (AID 1347103). Also: nearly all actives have a fitted effect of over 40% in size. Also: potency is read from the fitted curve at half-maximal effect. A digest of the protocol: as §3
A short description of test [11]: qHTS of pediatric cancer cell lines to identify multiple opportunities for drug repurposing: Primary screen for RD cells (AID 1347104). Also: nearly all actives have a fitted effect of over 55% in size. Also: potency is read from the fitted curve at half-maximal effect. A digest of the protocol: as §1
Test [12] in a line: qHTS of pediatric cancer cell lines to identify multiple opportunities for drug repurposing: Primary screen for MG 63 (6-TG R) cells (AID 1347105). Also: nearly all actives have a fitted effect of over 50% in size. Also: potency is read from the fitted curve at half-maximal effect. The method, boiled down: as §1
A short description of test [13]: qHTS of pediatric cancer cell lines to identify multiple opportunities for drug repurposing: Primary screen for control Hh wild type fibroblast cells (AID 1347106).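 Also: series mostly up to about 46 µM; a drop in luminescence marks cytotoxicity and a rise apparent proliferation; nearly all actives have a fitted effect of over 55% in size.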 A digest of the protocol:
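Cells (500-1,000/well) in growth media were settled 5 h at 37 degrees C, then given compounds for 48 h. Viability was read as CellTiter-Glo luminescence. Primary runs used MIPE at 11 points (0.78 nM-46 µM) and NPC at 8 points (0.59 nM-46 µM); follow-ups used 11 points.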

The nature of test [14]: qHTS of pediatric cancer cell lines to identify multiple opportunities for drug repurposing: Primary screen for Rh41 cells (AID 1347108). Also: nearly all actives have a fitted effect of over 70% in size. Also: potency is read from the fitted curve at half-maximal effect. A digest of the protocol:
as §1

The nature of test [15]: qHTS of pediatric cancer cell lines to identify multiple opportunities for drug repurposing: Primary screen for NB1643 cells (AID 1347099). Also: potency is read from the fitted curve at half-maximal effect; nearly all actives have a fitted effect of over 50% in size. A digest of the protocol:
as §1

The nature of test [16]: qHTS of pediatric cancer cell lines to identify multiple opportunities for drug repurposing: Primary screen for Rh30 cells (AID 1347107). Also: nearly all actives have a fitted effect of over 75% in size. Also: potency is read from the fitted curve at half-maximal effect. The method, boiled down:
as §2

Test [17] is described as follows: qHTS of pediatric cancer cell lines to identify multiple opportunities for drug repurposing: Primary screen for A673 cells (AID 1347092). Also: nearly all actives have a fitted effect of over 45% in size. Also: potency is read from the fitted curve at half-maximal effect. A digest of the protocol:
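Titration-based qHTS on A673 cells: MIPE compounds spanned 11 points (0.78 nM to 46 µM final), NPC compounds 8 points (0.59 nM to 46 µM final). Viability after 48 h was measured by ATP luminescence.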

Test [18] in a line: qHTS of pediatric cancer cell lines to identify multiple opportunities for drug repurposing: Primary screen for NB-EBc1 cells (AID 1347095). Also: potency is read from the fitted curve at half-maximal effect. The method, boiled down:
as §1

Test [19] is described as follows: qHTS of pediatric cancer cell lines to identify multiple opportunities for drug repurposing: Confirmatory screen for NB1643 cells (AID 1347109). Also: nearly all actives have a fitted effect of over 45% in size. The method, boiled down:
as §2

Records with an inconclusive call do not appear. Calls of active or inactive are those of the source. Calls follow the shape of the dose curve; as a rule, active = well fitted curve in the direction sought with a large enough effect; inconclusive = small, poorly fitted or top-dose-only effect, or another doubt; inactive = no such curve, though single readings can be large; an effect the other way counts as inactive or inconclusive.

On to `OC[C@H]1O[C@@H](Oc2ccc(O)cc2)[C@H](O)[C@@H](O)[C@H]1O`, for which the Potency entry in test [1], in test [3], in test [4], in test [5], in test [6] and in test [7] was “inactive” throughout. In addition, the Potency result in test [8], in [9], in test [10], in test [11], in test [12] and in test [13] was “inactive” throughout. Besides, the Potency entry in test [14] was “inactive”. The Potency in [2] is 13.2 µM (active).

`Oc1ccc(C=Cc2cc(O)cc(O)c2)cc1`: the Potency is 18.7 µM (active) in [1]; 11.8 µM (active) in test [2]; 21.7 µM (active) in test [3]; 29.6 µM (active) in test [5]; 20.9 µM (active) in [15]. Moreover, the Potency result in test [4], in test [9], in [12], in [13], in test [16] and in test [14] was “inactive” in each case.

`COc1c(C)cnc(Cn2cnc3c(Cl)nc(N)nc32)c1C`: the Potency is 0.296 µM (active) in test [1]; 0.235 µM (active) in test [17]; 0.132 µM (active) in test [2]; 0.118 µM (active) in test [18]; 0.264 µM (active) in [15]; 0.166 µM (active) in test [7]. The Potency was 0.332 µM (active) in [9], 0.432 µM (active) in test [10] and 1.18 µM (active) in test [14]. Also, the Potency entry in [5] and in test [16] was “inactive” each time.

`CCN1CCC(n2cc(CNc3cc(Cl)c4ncc(C#N)c(Nc5ccc(F)c(Cl)c5)c4c3)nn2)CC1`: the Potency in [1] was 18.7 µM (active); in [17] it was 14.8 µM (active); in [3] it was 24.3 µM (active); in test [18], 23.5 µM (active); in [5] it was 14.8 µM (active); in [8], 24.3 µM (active). Further, the Potency is 20.9 µM (active) in test [9]; 17.2 µM (active) in [10]; 18.7 µM (active) in [11]; 23.5 µM (active) in test [16]; 14.8 µM (active) in test [14]. Moreover, the Potency result in test [4] and in test [13] was “inactive” throughout.

For `C[C@@H]1C[C@H]2[C@@H]3CCC4=CC(=O)C=C[C@]4(C)[C@@]3(F)[C@@H](O)C[C@]2(C)[C@@]1(O)C(=O)CO`, the Potency entry in test [1], in test [3], in [18], in test [4], in test [5] and in test [7] was “inactive” throughout. Besides, the Potency entry in test [8], in test [10], in test [11], in [13], in test [16] and in test [19] was “inactive” in each case. Also, the Potency in test [2] was 0.001 µM (active).

Turning to `CCCCOCCOc1nc(-c2ccc(C(=O)O)c(F)c2)sc1C`, the Potency entry in test [1], in [17], in test [3], in test [18], in test [4] and in test [5] was “inactive” in each case. Further, the Potency result in test [7] and in [11] was “inactive” throughout. Moreover, the results for the Potency in test [6] and in test [10] were 6.81 µM (active) and 0.485 µM (active), respectively.

As to `CN1[C@H]2CC[C@H]1CC(OC(=O)c1c[nH]c3ccccc13)C2` (stereo partly specified), the Potency entry in test [1], in test [17], in test [3], in test [4], in test [7] and in test [8] was “inactive” in each case. Also, the Potency result in test [11], in test [12], in test [13] and in test [16] was “inactive” in each case. In addition, the Potency was 24.1 µM (active) in [6] and 23.5 µM (active) in test [15].

For the molecule `CCCCC[C@H](O)C=C[C@H]1[C@H](O)CC(=O)[C@H]1CCCCCCC(=O)O`, the Potency entry in test [1], in test [2], in test [3], in [18], in test [5] and in test [6] was “inactive” each time. For the same molecule, the Potency entry in [9], in [10], in [12], in test [13] and in [16] was “inactive” throughout.

Turning to `Cc1c(C(=O)Nc2ccc(N3C[C@@H](C)O[C@@H](C)C3)nc2)cccc1-c1ccc(OC(F)(F)F)cc1`, the Potency in test [1] was 18.7 µM (active); in test [17], 7.43 µM (active); in test [2] it was 16.6 µM (active); in test [18], 14.8 µM (active); in [5], 18.7 µM (active); in test [8] it was 13.7 µM (active). Also, the Potency was 19.3 µM (active) in test [10] and 23.5 µM (active) in test [12]. In addition, the Potency entry in test [13] and in test [19] was “inactive” each time.

Regarding `C#C[C@]1(O)CC[C@H]2[C@H]3CCc4cc(OC)ccc4[C@H]3CC[C@@]21C`, the Potency result in test [1], in [3], in [18], in test [4], in [5] and in [7] was “inactive” in each case. For the same molecule, the Potency result in test [8], in test [9], in test [13], in [16] and in [14] was “inactive” throughout. In addition, the Potency in test [17] was 18.7 µM (active).

As to `COc1ccc(-c2cc(=O)c3c(O)cc(O[C@@H]4O[C@H](CO[C@@H]5O[C@@H](C)[C@H](O)[C@@H](O)[C@@H]5O)[C@@H](O)[C@H](O)[C@@H]4O)cc3o2)cc1O`, the Potency entry in test [1], in test [3], in [18], in test [4], in [5] and in test [7] was “inactive” in each case. The Potency result in test [8], in test [9], in test [10], in [12] and in [13] was “inactive” each time. Besides, the Potency was 14.8 µM (active) in test [17], 27.1 µM (active) in test [6] and 16.6 µM (active) in test [15].

`COc1ccc(-c2cc3nccn3c(Nc3ncccc3C(N)=O)n2)cc1OC`: the Potency is 1.18 µM (active) in [1]; 1.48 µM (active) in test [17]; 1.66 µM (active) in test [2]; 2.64 µM (active) in test [18]; 1.05 µM (active) in test [5]; 2.35 µM (active) in test [15]. In addition, the Potency in test [7] is 1.48 µM (active); in test [10], 1.93 µM (active). Further, the Potency entry in test [9], in [12] and in [13] was “inactive” throughout.

Take `COc1ccc(CCC(=O)Nc2nc3ccc(Cl)cc3s2)cc1OC`: the Potency result in test [1], in [18], in [4], in test [7], in test [8] and in [9] was “inactive” throughout. The Potency result in test [11], in test [12] and in [13] was “inactive” throughout. The Potency in test [17] was 18.7 µM (active); in [6], 9.61 µM (active); in test [15], 5.26 µM (active).

As for `CC(C)CN(C[C@H](O)[C@H](Cc1ccccc1)NC(=O)O[C@H]1CCOC1)S(=O)(=O)c1ccc(N)cc1`, the Potency entry in test [1], in [18], in test [4], in test [7], in test [9] and in test [19] was “inactive” each time. The Potency in test [17] is 11.8 µM (active).
